# Compound activity from PubChem.
# A selection: hits, their analogues and other compounds. The true share with any hit is near 2.4%.
# SmPrx2 inh = inhibitors of Schistosoma mansoni peroxiredoxin 2 | Potency, µM | S. mansoni Prx2 activity coupled to TGR/GSH (TGR is thioredoxin glutathione reductase), NADPH fluorescence loss, qHTS | actives 0.07% (n = 65,000) | AID 448
#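 Coupled assay in which S. mansoni TGR passes NADPH reducing equivalents via glutathione to Prx2, which reduces H2O2. Compounds were preincubated 15 min at room temperature with 25 nM TGR/50 nM Prx2 mix. Kinetic NADPH fluorescence loss (ex 365/em 450 nm) was monitored.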
# Anthrax LT inh = inhibitors of anthrax lethal toxin internalization; Cells, anthrax lethal toxin internalization, FRET ratio (460/530); Potency, µM (titrated, usually from 40 µM), inactives show at the top dose activity change, negative = inhibition, hits mostly inhibitors; actives 0.67% (n = 70,000); AID 912; also: % is scaled to controls: 0 for no effect and ±100 for the full control effect; nearly all actives have a fitted effect of over 50% in size
# AmpC inh det = AmpC beta-lactamase inhibition, detergent assay; actives 0.09% (n = 71,000); AID 584; Potency, µM (top dose mostly 28.7 µM), inactives show at the highest dose activity change, negative = inhibition; P00811; purified AmpC, nitrocefin hydrolysis with detergent; active = well fitted curve in the direction sought with a large enough effect; inconclusive = small, poorly fitted or top-dose-only effect; also: % is scaled to controls: 0 for no effect and ±100 for the full control effect
# Target sequence (P00811 whole entry, looked up): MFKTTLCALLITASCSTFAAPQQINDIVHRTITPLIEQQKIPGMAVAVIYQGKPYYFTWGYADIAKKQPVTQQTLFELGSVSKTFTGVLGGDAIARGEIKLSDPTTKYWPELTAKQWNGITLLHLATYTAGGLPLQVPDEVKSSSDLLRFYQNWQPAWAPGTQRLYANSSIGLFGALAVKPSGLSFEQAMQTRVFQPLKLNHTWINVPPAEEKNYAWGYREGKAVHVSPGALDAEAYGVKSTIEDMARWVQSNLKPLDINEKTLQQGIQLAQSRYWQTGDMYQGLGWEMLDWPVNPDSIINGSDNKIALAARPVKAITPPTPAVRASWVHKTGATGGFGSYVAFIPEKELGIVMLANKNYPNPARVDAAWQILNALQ
#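 E. coli AmpC (5.3 nM) in 20 mM phosphate pH 7.0 with 0.01% Triton X-100, preincubated 15 min RT with compound; nitrocefin (2 uL of 800 uM stock) hydrolysis followed by 480 nm absorbance every 20 s over 4 min.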
# AmpC nodet inh = inhibitors of E. coli AmpC beta-lactamase without detergent | P00811 | AmpC nitrocefin hydrolysis, absorbance 480 nm, no detergent | Potency, µM (series often up to 28.7 µM), without a hit: top-dose activity change, negative = inhibition | actives 1.8% (n = 71,000); also: % of control where 0% means no effect
#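 AmpC, 20 mM phosphate pH 7.0; 15 min cpd preinc, RT; start with nitrocefin (800 uM stock); A480 kinetic read, 20 s intervals, 4 min. No-enzyme wells = negative control.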
# Active calls of the source: *; ? = inconclusive; / = not tested or not shown; ! = not confirmed by another sample; [ ] = another dose, or the depositor's remark. Unless noted, calls follow the shape of the full dose curve. Potency is read from the fitted curve at half-maximal effect.
SMILES,SmPrx2 inh,Anthrax LT inh,AmpC inh det,AmpC nodet inh
Cc1cc2ccccc2n1CCNC(=O)C(C)C,>57,-6%,10%,22%
Cc1nn(-c2ccccn2)c(C)c1Oc1ccccc1O,>57,3%,-1%,1%
CCCCN(CC)CCCNC(=O)c1cc2c(=O)n(C)c3ccccc3c2n1C,>57,4µM*,14%,21%
N#Cc1c(-c2ccc(Cl)cc2Cl)nc2n(c1=O)CCS2,>57,?,0%,10µM*[single pt active]
Cc1cc(F)ccc1OC1C=CC(c2ccc3c(c2)OCO3)OC1CO (configuration not stated),/,-21%[8 µM],/,/
COc1ccc(NC(=O)CN2CC(c3ccccc3)CC2=O)cc1OC (configuration not stated),>57,1%,13%,4µM*[single pt active]
O=C(Cn1ncc2c(=O)oc3ccccc3c21)NCCCN1CCCC1=O,>57,-9%,11%,4µM*[single pt active]
COC(=O)[C@H](NC(=O)c1cc(-c2ccccc2)nc2ccccc12)c1ccccc1,>57,5µM*,-1%,34%
O=C(Cn1ncc2c(=O)oc3ccccc3c21)NC1CC1,>57,-8%,-1%,0%
COc1ccccc1-n1c(SC)nc(O)cc1=O,>57,-12%,11%,2.5µM*[single pt active]
CC1CC(C)CN(S(=O)(=O)c2ccc(C(=O)Nc3nnc(-c4cccs4)o3)cc2)C1 (configuration not stated),>57,17%,8%,-9%
N#Cc1nc(-c2ccc(F)cc2)oc1NCc1cccc2c1OCO2,>57,?,8%,-22%
N#CC(C#N)=NNc1cccc(Cl)c1,/,2.5µM*,/,/
N#C/C(=C\c1ccc(O)c(O)c1)C(=O)NCCCc1ccccc1,>57,?,-2%,0.2µM*!
CCOC(=O)N1CCN(C(=O)c2ccccc2-c2ccccc2)CC1,>57,?,-2%,43%
O=c1n(-c2ccccc2)c(=O)n2n1CC[C@H]1/C(=N\OC[C@@H](O)COCc3ccco3)[C@H]3O[C@@H]3[C@@H](O)[C@@H]12,/,-2%[8 µM],/,/
COc1ccccc1CNc1ncnc2ccc(-c3cccc(NS(C)(=O)=O)c3)cc12,>57,?,7%,-2%
CCOC(=O)N1CCc2c(sc(NC(=O)c3ccc(Cl)s3)c2C(N)=O)C1,>57,5µM*,16%,-2%
Cc1ccc(-c2nnc(N3CCN(c4ccccn4)CC3)c3ccccc23)cc1,>57,11%,3%,3%
COc1cc(C(=O)OCC(=O)Nc2cc(C)on2)ccc1OCc1ccccc1Cl,>57,2%,-2%,13µM*
N#Cc1c(N)oc(-c2ccc3c(c2)OCO3)c1-c1ccc2c(c1)OCO2,>57,5%,-2%,10µM*
O=C(Nc1nc(-c2cccs2)cs1)c1cccc(S(=O)(=O)N2CCCCC2)c1,>57,?,-3%,7.9µM*
C1OCOCO1,/,-5%,7%,-10%
O=C(Nc1nc(-c2cccs2)cs1)c1ccc(S(=O)(=O)N2CCCC2)cc1,>57,?,2%,13µM*
CCN1C(=O)[C@H]2[C@H]3[C@H](O)[C@H](O)C/C(=N/OCc4ccccc4)[C@H]3CC[C@@H]2C1=O,/,-5%[8 µM],/,/
SMILES,SmPrx2 inh,Anthrax LT inh,AmpC inh det,AmpC nodet inh
COc1cccc(Cn2c(=O)c(-c3ccc(Cl)cc3)nc3cncnc32)c1,>57,?,1%,14%
CC1(C)Cc2c(c(N3CCOCC3)nc3sc(C(=O)N4CCCCC4)c(N)c23)CO1,>57,-10%,25%,4µM*[single pt active]
CCOC(=O)N1CCN(c2c(NC3CCN(Cc4ccccc4)CC3)c(=O)c2=O)CC1,>57,-9%,10%,4µM*[single pt active]
O=C(Nc1ccc(Cl)cc1)N(Cc1cccs1)Cc1cccs1,/,-21%,2%,5µM*
CC1(C)S[C@@H]2[C@H](NC(=O)[C@@H](NC(=O)N3CCNC3=O)c3ccccc3)C(=O)N2[C@H]1C(=O)O,>57,-1%[3.58 µM],7.9µM*,5µM*
COc1ccccc1CN1CC[C@@]2(CCCN(S(=O)(=O)c3ccccc3)C2)C1,>57,15%,1%,20%
COc1ccccc1Cc1nc(-c2ccc(Br)o2)no1,>57,?,10%,4µM*[single pt active]
CCOC(=O)N1CCC(Nc2c(OCC)c(=O)c2=O)CC1,>57,-7%,12%,4µM*[single pt active]
